# Screens as filed in PubChem.
# Only some compounds are listed: those with a hit (about 4.7% of all), similar ones and a draw of the others.
# TRHR agonist: TRH receptor (human) agonism. P34981. TRHR cells, calcium flux fluo-8, FDSS agonist mode. activation, % at 2 µM. 360,000 compounds, 0.18% hits; further: 0% is about no effect
# Target sequence (P34981 whole entry, looked up): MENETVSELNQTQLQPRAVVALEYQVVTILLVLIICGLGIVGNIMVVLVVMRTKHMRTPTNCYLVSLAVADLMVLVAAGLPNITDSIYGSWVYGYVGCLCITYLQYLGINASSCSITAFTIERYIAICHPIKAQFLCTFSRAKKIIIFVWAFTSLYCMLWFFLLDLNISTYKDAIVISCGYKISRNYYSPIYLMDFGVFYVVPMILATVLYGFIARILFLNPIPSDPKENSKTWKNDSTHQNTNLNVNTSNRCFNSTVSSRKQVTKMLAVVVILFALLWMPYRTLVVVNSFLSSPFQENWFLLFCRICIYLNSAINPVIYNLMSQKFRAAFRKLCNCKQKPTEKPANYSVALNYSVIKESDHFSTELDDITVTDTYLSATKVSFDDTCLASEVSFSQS
#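 TRHR-expressing cells loaded with fluo-8 calcium dye; 23 nL library compound pin-transferred, kinetic FDSS fluorescence (Ex 480/Em 530) recorded about 180 s for agonist-induced calcium release, before a 10 nM TRH EC20 addition for potentiator mode.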
# D1 PAM: human D1 dopamine receptor positive modulation | P21728 | HEK293 TREx D1 cells, calcium flux, dopamine EC20 potentiation | potentiation, % at 10 µM | 360,000 compounds, 0.036% hits; in the data active means potentiation above about 30%; further: 0% is about no effect
# D1 ag: activates the human D1 dopamine receptor. P21728. HEK293 T-REx D1 cells, calcium flux, agonist mode. activation, % at 2 µM. 360,000 compounds, 1% hits. AID 504660; further: 0% is about no effect
#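 Inducible HEK293 T-REx D1 cells, force-coupled to calcium signalling, were plated at 4000 cells/well with tetracycline and held overnight at 30 C. After no-wash calcium dye loading, compound-evoked calcium rise over 180 s flagged agonists.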
# TRHR enhancer: allosteric enhancers of human TRH receptor. P34981. TRHR cells, fluo-8 calcium fluorescence, EC20 TRH enhancement. enhancement, % at 2 µM. 360,000 compounds, 0.66% hits. AID 493056; in the data active means enhancement above about 30%; further: 0% is about no effect
#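 Enhancer read-out: after compound pinning and an initial kinetic agonist-mode read, an EC20 of TRH (10 nM final) was injected and fluo-8 calcium signal (Ex 480/Em 530) followed at 1 s/cycle for 100 cycles in TRHR-expressing cells.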
# D1 antagonist: antagonists of human D1 dopamine receptor | P21728 | HEK293 TREx D1 cells, calcium flux, dopamine EC80; stronger effect = lower value | activity change, negative = inhibition, % at 10 µM | 360,000 compounds, 3.2% hits; in the data active means activity change below about -30%; further: on the % scale 0 is the no-effect control and ±100 the full control effect
#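 Cells carrying a force-coupled, tetracycline-inducible human D1 receptor report calcium flux. Each well gets a 10 s baseline, compound with 180 s monitoring, then an EC80 dopamine stimulus with a second 180 s kinetic read.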
# An asterisk follows results filed as active; . = no result given. Unless noted, no stated cut-off is given here; in the data, active means activation above about 30%; inactive means the rest.
SMILES,TRHR agonist,D1 PAM,D1 ag,TRHR enhancer,D1 antagonist
Cn1c(=O)c2c(nc(SCc3cccnc3)n2Cc2ccccc2)n(C)c1=O,-1,-7,0,10,-41*
COCCN=C1N[C@@H](c2cccc(C(F)(F)F)c2)C(C(=O)OC)=C(C)N1Cc1ccccc1,5,-5,32*,-4,0
Nc1nc2c(Cl)ccc(Cl)c2s1,1,-1,0,3,7
O=C(CCCN1C(=O)/C(=C\c2cccs2)SC1=S)Nc1ccccn1,-1,0,1,-16,-23
CCOC(=O)c1c(C)[nH]c(C)c1S(=O)(=O)NC(C)Cc1ccco1 (centres undefined),-1,0,2,-1,12
O=C(Cc1cccc(C(F)(F)F)c1)NCC(=O)Nc1cc(Cl)ccc1Cl,0,32*,3,-2,7
S=C(Cc1cccnc1)N1CCOCC1,0,-3,2,-2,5
CCCCn1c(=N)n(CCOc2ccc(C)cc2)c2ccccc21,0,-3,50*,1,32
Fc1ccc2[nH]c3c(c2c1)CN(C(=S)NCc1ccccc1)CC3,-2,-4,6,6,-38*
O=S(=O)(Nc1cccc(-c2ccc(N3CCCC3)nn2)c1)c1ccccc1C(F)(F)F,-1,0,0,-3,-22
COC(=O)c1c(C(=O)OC)c(C)n(Cc2ccco2)c1C,0,-5,1,13,-68*
CCOC(=O)c1oc2ccc(CNC(C)(C)C)c(Cl)c2c1C,1,-14,1,-1,-52*
CCN1C(=O)/C(=C\N2CCN(C(=O)c3ccco3)CC2)SC1=S,1,-1,4,0,6
CCCCCCN(C(=O)CCCCCN1C(=O)NC(c2ccccc2)C(C(=O)OCc2ccccc2)=C1C)C(C(=O)NCCCC)c1ccc(OCC(=O)OC)c(C(=O)OC)c1 (centres undefined),0,-5,38*,2,-54*
Cc1nc(Cc2nnc(SCC(=O)N3CCN(c4ccccc4)CC3)o2)cs1,0,-1,1,5,-17
O=C(Cn1nnc2ccccc2c1=O)NC1CCCCC1,0,4,2,2,-43*
CN1C[C@@H]2C(c3ccccc3)C3(c4cccnc4)CC2(C3)[C@H]1c1ccccc1 (some centres undefined),0,-1,2,4,-39*
O=C(CSc1ccc(-c2ccccn2)nn1)N1CCCc2ccccc21,0,-1,2,-2,12
CCOc1ccc(NS(=O)(=O)c2ccc(NC(=S)NC(=O)CC(C)C)cc2)cc1,4,0,26,32*,46
CCCN1CCN(S(=O)(=O)c2ccc(-c3cc(C)no3)s2)CC1,-1,-5,2,-4,-19
CCCCn1c(CNC(=O)C23CC4CC(CC(C4)C2)C3)nnc1SCC(=O)Nc1ccc(F)cc1,0,1,1,-5,16
COc1ccc(OC)c(C2=C/C(=C/c3ccccn3)C(=O)O2)c1,0,-10,189*,8,-56*
OCCNc1nc(NCCC2=CCCCC2)nc(N2CCOCC2)n1,0,-12,1,4,-54*
COc1ccc(CCC(=O)NCC23CC4CC(CC(C4)C2)C3)cc1,0,-6,3,-11,-20
Cc1nc(SCCc2ccccc2)[nH]c(=O)c1C,0,-1,2,6,2
SMILES,TRHR agonist,D1 PAM,D1 ag,TRHR enhancer,D1 antagonist
COc1ccc2c(c1)C1(C)CC(C)(C)N2C(=O)N1c1ccccc1 (centres undefined),0,8,56*,19,-4
CCOCCCn1c(SCC(=O)Nc2ccc(OC)cc2OC)nc2ccccc2c1=O,0,3,-2,20,14
Cc1ccc(NC(=O)CCN2CCN(CCO)CC2)cc1C,0,-1,0,0,3
CCN(CC)C(=O)COc1ccc(/C(C)=N/NC(=O)c2ccccc2Br)cc1,1,-2,2,4,-6
COc1ccc(OC)c(CCNC(=O)c2c3c(nc4ccccc24)C(=O)N(C2CCCCC2)C3)c1,0,4,1,5,-3
O=C(COC(=O)Cn1nc(-c2ccccc2)oc1=O)Nc1ccc(F)cc1,-1,-5,3,5,-34*
CCCCCC/C(=N\NS(C)(=O)=O)c1ccccc1,0,29,-1,0,-68*
CCCCOc1ccc(C(=O)Nc2ccc(CN3CCOCC3)cc2)cc1,3,-7,19,-6,-36*
O=[S+]([O-])(c1ccc(N2CCOCC2)nc1)N1CCN([S+](=O)([O-])c2c(F)cccc2F)CC1,1,1,4,-2,-2
O=C(O)CSc1nc2ccc(NC(=O)COc3ccc(Cl)cc3)cc2s1,1,-1,-1,-3,-24
Cc1ccc(-c2noc(CCCC(=O)N3CCOCC3)n2)cc1,1,1,1,-4,3
CCNC(=S)Nc1ccc(Cl)c([N+](=O)[O-])c1,1,-7,20,1,-39*
COc1cccc(CNS(=O)(=O)c2ccc3c(c2)N(C(C)=O)CCO3)c1,0,-8,0,-23,-90*
CCOc1ccc(CCNC(=O)C(CCC(N)=O)NC(=O)OCc2ccccc2)cc1OCC (centres undefined),0,-5,-1,-5,.
CCn1cnc2c(Nc3ccc(Cc4cccnc4)cc3)nc(C#N)nc21,-1,4,3,-8,-2
CCc1cc(=O)oc2c(C)c(O[C@@H]3O[C@H](CO)[C@@H](O)[C@H](O)[C@H]3O)ccc12,0,1,3,0,3
c1ccc(-c2nc(N3CCOCC3)c3ccccc3n2)nc1,0,-6,1,-1,-34*
COc1ccccc1NC(=S)NC(=O)Cc1ccc(Cl)cc1,5,-6,57*,-21,-43*
CCCOc1ccc(/C=C/C(=O)Nc2ccc([N+](=O)[O-])cc2)cc1,1,-7,14,-2,-43*
CC1Cc2ccccc2N1S(=O)(=O)c1cccc(C(=O)NCc2ccccn2)c1 (centres undefined),0,-3,0,4,-4
Cc1ccc(NS(=O)(=O)c2ccc3c(c2)CC(C)N3C(=O)C2CCC2)cc1Cl (centres undefined),0,2,0,-1,8
COc1ccc(-c2nc(S(=O)(=O)c3ccc(C)cc3)c(NCc3ccccc3)o2)cc1,0,0,2,-2,3
Cc1ccccc1OCC(O)CN1CCC(C)CC1 (centres undefined),0,-10,3,6,-5
CCCn1nnnc1NC(=O)c1cc(Br)ccc1OC,0,-3,0,30*,3
